Measured values reported in PubChem BioAssay.
Records with an inconclusive call do not appear. The source made the active and inactive calls.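 Rule for the calls, unless noted: active = binding below the plate cutoff, the plate median minus 3 SD, with a reading above zero; inconclusive = below the plate cutoff but reading exactly zero; inactive = the rest.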

Key:
[1] = yeast TOR pathway RPL19A-GFP modulators, primary screen, cell-based, S. cerevisiae, multiplex flow cytometry (AID 1862; in the data active = percent of DMSO control GFP below about 86%;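 note: lower values mimic rapamycin by blocking the RPL19A rise seen in DMSO cells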); conditions: S. cerevisiae RPL19A-GFP strain, flow cytometry fluorescence, 3 h; at 10 µM; stronger effect = lower value
[2] = modulators of MEP2-GFP levels in yeast, primary screen, S. cerevisiae, multiplex flow cytometry (AID 1867;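 active = GFP response, as percent of the DMSO control, above the screen-wide mean plus 3 SD, about 139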;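 note: median GFP channel fluorescence of barcode-gated MEP2-GFP cells measured by flow cytometry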); conditions: S. cerevisiae MEP2-GFP strain, 3 h, at 10 µM, stronger effect = higher value, 100% means same as DMSO wells
[3] = modulators of CIT2-GFP expression in yeast, primary screen, S. cerevisiae, GFP fusion, multiplex flow cytometry (AID 1870;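 active = percent response above a set limit, the screen-wide mean plus 3 SD, cut at about 130% in these data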;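 note: barcoded CIT2-GFP strain pooled with four other GFP strains with rapamycin as positive control; median GFP fluorescence per well over plate mean of DMSO wells so 100% = DMSO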); conditions: 3 h, at 10 µM, stronger effect = higher value
[4] = modulators of LAP4-GFP expression in yeast, primary screen, S. cerevisiae, multiplex flow cytometry (AID 1873;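 active = GFP signal, as percent of the solvent control, above the screen mean plus 3 SD, about 149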); conditions: 3 h, at 10 µM, stronger effect = higher value
[5] = modulators of AGP1-GFP expression in yeast TOR pathway, primary screen, cell-based, multiplex flow cytometry, S. cerevisiae (AID 1887;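 active = GFP signal above the screen-wide mean plus 3 SD, that is over about 124.5% of the solvent control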;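 note: AGP1-GFP fusion strain of S. cerevisiae within a five-strain barcoded multiplex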); conditions: 3 h, at 10 µM, stronger effect = higher value
[6] = inhibitors of CD8+ T cell-vesicle binding, pilot screen, LFA-1/ICAM-1 modulator project, MLPCN validation set, flow cytometry (AID 2523;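 active = response below a set limit, under 55% cells CD8-positive and vesicle-bound, and CD8 cells' 90th-percentile brightness under 279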;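 for vesicle binding response: mean PE anti-B7-1 fluorescence of CD8+ cells relative to row control; 100% = QL9-loaded vesicles with DMSO vehicle in the same plate row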); conditions: 2C mouse CD8+ T cells, at 7 µM, stronger effect = lower value; double positive events: measured here: CD8+/vesicle+ event percentage
[7] = target: Integrin beta-1 (Homo sapiens) + Integrin alpha-4 (Homo sapiens) (UniProt P13612+P05556); test: inhibition of HUTS-21 binding to VLA-4, pilot screen, VLA-4 allosteric modulator project, U937 cells, HUTS-21 mAb, flow cytometry, validation set (AID 2674;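 active = inhibition above 50%, about 3 SD of the validation set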;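 note: antibody binding induced by the VLA-4 ligand LDV present at three times its Kd; 0% = LDV ligand with antibody and no compound and 100% = antibody without LDV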); conditions: HUTS-21 LIBS mAb binding, at 6.7 µM, stronger effect = higher value, binding induced by LDV ligand
Sequence of Integrin beta-1 (Homo sapiens) + Integrin alpha-4 (Homo sapiens) (P05556 whole entry, looked up): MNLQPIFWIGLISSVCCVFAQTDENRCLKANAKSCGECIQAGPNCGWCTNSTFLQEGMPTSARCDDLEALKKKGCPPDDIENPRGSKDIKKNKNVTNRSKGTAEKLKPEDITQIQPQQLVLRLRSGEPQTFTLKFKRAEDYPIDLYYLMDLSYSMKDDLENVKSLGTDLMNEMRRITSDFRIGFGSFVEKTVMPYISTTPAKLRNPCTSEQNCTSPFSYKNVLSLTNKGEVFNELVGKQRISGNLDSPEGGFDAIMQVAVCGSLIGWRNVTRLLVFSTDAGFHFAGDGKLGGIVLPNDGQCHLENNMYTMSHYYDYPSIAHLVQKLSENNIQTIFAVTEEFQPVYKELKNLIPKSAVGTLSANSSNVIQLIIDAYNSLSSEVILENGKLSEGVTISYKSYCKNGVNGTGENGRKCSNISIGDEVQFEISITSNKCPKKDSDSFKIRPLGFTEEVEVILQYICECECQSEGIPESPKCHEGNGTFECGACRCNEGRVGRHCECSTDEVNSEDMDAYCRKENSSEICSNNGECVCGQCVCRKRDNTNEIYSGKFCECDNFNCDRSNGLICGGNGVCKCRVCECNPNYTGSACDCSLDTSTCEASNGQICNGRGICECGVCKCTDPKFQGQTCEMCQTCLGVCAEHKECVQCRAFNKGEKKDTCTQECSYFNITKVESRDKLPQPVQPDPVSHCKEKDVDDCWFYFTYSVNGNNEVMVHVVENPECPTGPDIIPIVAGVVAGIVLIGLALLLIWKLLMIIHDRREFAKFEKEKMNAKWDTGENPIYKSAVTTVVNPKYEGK
Sequence of Integrin beta-1 (Homo sapiens) + Integrin alpha-4 (Homo sapiens) (P13612 whole entry, looked up): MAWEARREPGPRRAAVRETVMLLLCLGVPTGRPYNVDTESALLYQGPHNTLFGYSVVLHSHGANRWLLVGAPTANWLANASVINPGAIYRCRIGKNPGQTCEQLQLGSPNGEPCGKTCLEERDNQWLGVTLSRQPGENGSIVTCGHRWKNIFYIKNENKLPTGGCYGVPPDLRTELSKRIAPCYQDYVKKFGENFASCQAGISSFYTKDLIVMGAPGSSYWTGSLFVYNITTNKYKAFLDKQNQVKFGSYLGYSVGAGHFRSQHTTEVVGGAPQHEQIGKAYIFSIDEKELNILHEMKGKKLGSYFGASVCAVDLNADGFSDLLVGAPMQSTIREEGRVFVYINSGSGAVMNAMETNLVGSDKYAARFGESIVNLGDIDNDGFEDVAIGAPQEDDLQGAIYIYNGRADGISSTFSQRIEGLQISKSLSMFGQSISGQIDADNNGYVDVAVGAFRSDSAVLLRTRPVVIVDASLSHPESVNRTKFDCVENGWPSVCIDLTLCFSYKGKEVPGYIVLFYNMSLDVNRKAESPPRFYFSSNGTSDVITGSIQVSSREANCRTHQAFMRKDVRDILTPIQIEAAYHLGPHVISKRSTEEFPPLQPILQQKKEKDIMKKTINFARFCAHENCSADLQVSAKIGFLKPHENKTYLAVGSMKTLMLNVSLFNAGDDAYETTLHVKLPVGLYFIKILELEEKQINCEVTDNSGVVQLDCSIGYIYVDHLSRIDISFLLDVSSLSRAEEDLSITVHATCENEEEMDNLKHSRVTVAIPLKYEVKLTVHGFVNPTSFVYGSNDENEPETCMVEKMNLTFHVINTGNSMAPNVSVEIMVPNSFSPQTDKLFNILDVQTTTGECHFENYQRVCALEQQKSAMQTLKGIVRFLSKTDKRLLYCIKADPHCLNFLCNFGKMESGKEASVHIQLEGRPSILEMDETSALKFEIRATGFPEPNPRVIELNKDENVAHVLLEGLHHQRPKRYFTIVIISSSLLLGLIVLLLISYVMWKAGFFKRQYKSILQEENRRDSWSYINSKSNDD

[8] = superoxide lowering in aged yeast cells, pilot screen, validation compound set (AID 2706;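 active = superoxide response below 65% of plate, a cut near 3 SD across the whole screen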;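 note: yeast exposed to compound for one week at 30 degrees C before staining; 100% = mean of all compound wells on the same plate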); conditions: S. cerevisiae aging, superoxide DHE fluorescence; at 10 µM; stronger effect = lower value
[9] = target: Beta-adrenergic receptor kinase 1 (Homo sapiens) (UniProt P25098); test: GRK2 binders displacing RNA aptamer, biochemical, validation, human GRK2, bead flow cytometry (AID 488806;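 active = aptamer binding inhibition above 30%, about 3 SD of noise from non-fluorescent compounds; inactive = inhibition at or below 30%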); conditions: bead-bound GRK2, FAM-aptamer displacement, at 10 µM, stronger effect = higher value
Sequence of Beta-adrenergic receptor kinase 1 (Homo sapiens) (P25098 whole entry, looked up): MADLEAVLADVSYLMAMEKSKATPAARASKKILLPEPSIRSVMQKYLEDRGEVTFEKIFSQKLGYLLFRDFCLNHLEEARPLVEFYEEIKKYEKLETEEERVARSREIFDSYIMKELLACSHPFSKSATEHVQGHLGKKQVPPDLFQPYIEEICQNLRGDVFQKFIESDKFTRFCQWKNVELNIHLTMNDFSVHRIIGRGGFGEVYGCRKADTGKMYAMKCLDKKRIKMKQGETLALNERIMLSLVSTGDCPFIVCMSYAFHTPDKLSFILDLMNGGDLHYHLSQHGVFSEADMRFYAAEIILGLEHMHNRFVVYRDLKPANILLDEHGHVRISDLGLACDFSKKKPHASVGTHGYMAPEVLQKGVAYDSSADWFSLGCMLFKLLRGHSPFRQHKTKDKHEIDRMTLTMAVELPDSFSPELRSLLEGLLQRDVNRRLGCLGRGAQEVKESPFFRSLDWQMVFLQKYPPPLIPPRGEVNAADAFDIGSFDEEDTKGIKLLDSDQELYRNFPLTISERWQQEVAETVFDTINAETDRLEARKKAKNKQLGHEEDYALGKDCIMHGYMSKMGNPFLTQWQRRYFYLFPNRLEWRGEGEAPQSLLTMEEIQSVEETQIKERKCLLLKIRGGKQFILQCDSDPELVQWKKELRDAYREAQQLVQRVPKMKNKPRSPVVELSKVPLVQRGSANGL

[10] = target: Beta-2 adrenergic receptor (Homo sapiens) (UniProt P07550); test: beta2AR agonists driving receptor internalization, pilot screen, cell-based, FAP fluorogen, flow cytometry, validation set (AID 504459;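 active = percent response above 42, roughly 3 SD of non-fluorescent test compounds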;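 note: agonist-driven loss of surface beta2AR via internalization measured by FAP dye flow cytometry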); conditions: Am2.2-beta2AR cells, FAP surface receptor flow cytometry; at 10 µM; stronger effect = higher value
Sequence of Beta-2 adrenergic receptor (Homo sapiens) (P07550 whole entry, looked up): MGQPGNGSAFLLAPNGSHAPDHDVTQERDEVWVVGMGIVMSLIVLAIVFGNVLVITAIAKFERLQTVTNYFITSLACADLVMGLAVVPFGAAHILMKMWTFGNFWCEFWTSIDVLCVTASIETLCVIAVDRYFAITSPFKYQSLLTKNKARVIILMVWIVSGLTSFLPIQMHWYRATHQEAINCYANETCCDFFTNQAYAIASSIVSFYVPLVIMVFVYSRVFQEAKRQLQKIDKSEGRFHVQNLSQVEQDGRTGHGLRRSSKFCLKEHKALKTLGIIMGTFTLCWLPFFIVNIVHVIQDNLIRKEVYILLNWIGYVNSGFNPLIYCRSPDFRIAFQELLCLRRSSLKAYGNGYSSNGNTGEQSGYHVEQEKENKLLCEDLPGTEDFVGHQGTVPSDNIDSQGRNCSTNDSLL

[11] = target: AP-2 complex subunit beta (Homo sapiens) (UniProt P63010); test: inhibitors of arrestin peptide binding to AP2, pilot screen, biochemical, validation set, GST-AP2 beads, flow cytometry (AID 504541;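 active = inhibition above 54%, about 3 SD of non-fluorescent compounds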;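 note: AP2 carries R879A mutation and is captured from E. coli lysate; bead-bound FITC arrestin peptide fluorescence measuring arrestin peptide binding to AP2; 0% = DMSO wells and 100% = excess unlabeled arrestin peptide control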); conditions: FITC arrestin peptide, at 10 µM, stronger effect = higher value, AP2 beta2 appendage fragment, R879A mutant
Sequence of AP-2 complex subunit beta (Homo sapiens) (P63010 whole entry, looked up, the tested form may be a part, one chain of several): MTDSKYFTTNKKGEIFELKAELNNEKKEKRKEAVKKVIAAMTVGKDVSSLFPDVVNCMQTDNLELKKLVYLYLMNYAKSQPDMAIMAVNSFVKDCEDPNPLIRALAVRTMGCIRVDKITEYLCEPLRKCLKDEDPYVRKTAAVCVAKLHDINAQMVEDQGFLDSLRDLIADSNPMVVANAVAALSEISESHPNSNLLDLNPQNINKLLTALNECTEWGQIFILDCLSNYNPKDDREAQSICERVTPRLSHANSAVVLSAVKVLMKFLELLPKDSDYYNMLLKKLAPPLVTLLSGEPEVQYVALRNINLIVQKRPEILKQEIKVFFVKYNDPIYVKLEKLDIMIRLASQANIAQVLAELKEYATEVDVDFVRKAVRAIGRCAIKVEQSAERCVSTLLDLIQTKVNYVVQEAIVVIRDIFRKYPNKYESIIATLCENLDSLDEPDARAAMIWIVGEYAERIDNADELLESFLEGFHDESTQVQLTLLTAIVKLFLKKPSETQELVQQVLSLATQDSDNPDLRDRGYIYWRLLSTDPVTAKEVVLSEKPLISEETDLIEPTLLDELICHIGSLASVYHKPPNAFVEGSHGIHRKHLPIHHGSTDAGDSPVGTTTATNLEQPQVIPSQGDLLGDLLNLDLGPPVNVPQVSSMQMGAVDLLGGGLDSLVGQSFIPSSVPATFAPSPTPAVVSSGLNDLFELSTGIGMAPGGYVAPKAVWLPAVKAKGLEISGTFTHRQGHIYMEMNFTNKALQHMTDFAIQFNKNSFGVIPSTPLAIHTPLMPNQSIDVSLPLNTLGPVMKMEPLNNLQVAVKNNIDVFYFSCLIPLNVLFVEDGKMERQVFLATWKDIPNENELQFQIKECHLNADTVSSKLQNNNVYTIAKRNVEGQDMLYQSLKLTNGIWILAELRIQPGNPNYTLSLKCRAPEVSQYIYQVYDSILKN

[12] = yeast V-ATPase proton transport modulators, S. cerevisiae, pHLuorin, HTS validation (AID 504600; in the data active = response above about 15%;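 note: plate controls were DMSO for no effect and reference compound for full effect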); conditions: S. cerevisiae pHLuorin cytosolic pH, at 10 µM, stronger effect = higher value
[13] = tested on: anti-desmoglein-3 scFv antibody binding to human DSG3; test: inhibitors of anti-DSG3 scFv binding to DSG3, pilot screen, biochemical, validation compound set, bead-based, flow cytometry (AID 588368); conditions: Protein G beads, DSG3-Fc, scFv-GFP binding, at 10 µM, stronger effect = lower value;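 note: signal is the median channel fluorescence of bead-bound GFP antibody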
[14] = inhibitors of fungal efflux pumps CDR1, CDR2, MDR1, pilot screen, validation compound set, multiplex, phenotypic (AID 588506;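 active = efflux inhibition above 0.42, the validation set average plus 4 SD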;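 note: Nile Red retained in cells so higher fluorescence means more efflux inhibition; 0 = negative control wells and 1 = enniatin B 25 µM full block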); conditions: S. cerevisiae pump-expressing triplex, Nile Red efflux flow cytometry; at 10 µM; stronger effect = higher value; the pumps come from Candida albicans
[15] = target: ATP-binding cassette sub-family B member 6 (Homo sapiens) (UniProt Q9NP58); test: ABCB6 transporter inhibitors, pilot screen, K562-ABCB6 cells, flow cytometry, validation set (AID 588550;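 active = inhibition above the screen-wide mean plus 3 SD, about 51%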;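 note: 0% = DMSO wells and 100% = benzethonium chloride 70 µM positive control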); conditions: K562-ABCB6 porphyrin accumulation, 1 h, at 10 µM, stronger effect = higher value
Sequence of ATP-binding cassette sub-family B member 6 (Homo sapiens) (Q9NP58 whole entry, looked up): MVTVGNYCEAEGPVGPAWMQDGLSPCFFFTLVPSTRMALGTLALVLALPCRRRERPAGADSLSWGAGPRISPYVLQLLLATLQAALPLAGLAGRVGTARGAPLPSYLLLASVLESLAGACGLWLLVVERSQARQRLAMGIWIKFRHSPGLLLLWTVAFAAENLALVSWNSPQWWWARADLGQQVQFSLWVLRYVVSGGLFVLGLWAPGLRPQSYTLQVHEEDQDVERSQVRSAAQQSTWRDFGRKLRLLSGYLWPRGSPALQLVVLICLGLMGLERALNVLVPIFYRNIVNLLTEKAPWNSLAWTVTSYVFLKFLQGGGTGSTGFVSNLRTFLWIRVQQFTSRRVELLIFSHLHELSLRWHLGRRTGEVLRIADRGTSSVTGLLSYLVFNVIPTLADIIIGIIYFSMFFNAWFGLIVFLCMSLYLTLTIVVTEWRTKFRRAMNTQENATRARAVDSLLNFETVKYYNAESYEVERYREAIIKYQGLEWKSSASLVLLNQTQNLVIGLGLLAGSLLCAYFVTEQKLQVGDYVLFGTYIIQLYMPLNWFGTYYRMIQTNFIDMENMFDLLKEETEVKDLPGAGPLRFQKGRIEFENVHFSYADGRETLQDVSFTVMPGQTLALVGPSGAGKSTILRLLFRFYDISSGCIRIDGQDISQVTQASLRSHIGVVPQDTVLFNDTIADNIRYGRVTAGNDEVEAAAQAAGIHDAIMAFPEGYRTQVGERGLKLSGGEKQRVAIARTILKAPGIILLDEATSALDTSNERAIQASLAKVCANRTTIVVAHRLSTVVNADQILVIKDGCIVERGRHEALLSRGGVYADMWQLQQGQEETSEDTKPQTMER

[16] = promoters of myeloid differentiation in arrested cells, primary screen, cell-based, GFP/MAC1 double positive, flow cytometry, validation set (AID 588685;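 active = differentiation response of at least 50%, scaled between solvent and reference control, from cells with both markers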;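 note: compound exposure lasts four days before antibody staining and flow analysis; 0% = DMSO wells and 100% = 5 µM fulvestrant positive control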); conditions: ER-HoxA9 marrow cells, stronger effect = higher value, normalized: vehicle 0, fulvestrant 100

SMILES	percent of DMSO control GFP [1]	GFP response vs DMSO [2]	percent response of DMSO control [3]	GFP response vs DMSO [4]	GFP response, % of DMSO [5]	double positive events [6] [%]	vesicle binding response [6]	inhibition [7]	superoxide response (% of plate) [8]	aptamer binding inhibition [9]	response [10]	inhibition [11]	response [12]	binding (% of control) [13]	efflux inhibition (fraction of control) [14]	inhibition [15]	differentiation response [16]
NS(=O)(=O)c1ccc(CNC(=O)c2cc(-c3ccccc3)nc3ccccc23)cc1	98.8% (inactive)	109% (inactive)	104% (inactive)	95.3% (inactive)	97.5% (inactive)	59.3	220% (inactive)	-7.72% (inactive)	104% (inactive)	2% (inactive)	-8.54% (inactive)	16% (inactive)	-3.46% (inactive)	98% (inactive)	-0.1 (inactive)	1% (inactive)	5.13% (inactive)
COc1ccc(/C=C\c2nc(=O)c3ccccc3o2)cc1	111% (inactive)	100% (inactive)	101% (inactive)	81.5% (inactive)	96.7% (inactive)	64.1	360% (inactive)	6.81% (inactive)	108% (inactive)	5% (inactive)	2.1% (inactive)	0.71% (inactive)	8.52% (inactive)	98% (inactive)	-0.01 (inactive)	3% (inactive)	6.11% (inactive)
CCN(CC)c1ccc(C2=NNC(=O)CC2C)cc1[N+](=O)[O-] (stereo not drawn)	97.4% (inactive)	102% (inactive)	95.8% (inactive)	119% (inactive)	105% (inactive)	60.7	189% (inactive)	-15.4% (inactive)	110% (inactive)	3% (inactive)	0.9% (inactive)	-4.02% (inactive)	-0.46% (inactive)	98.9% (inactive)	-0.21 (inactive)	-22% (inactive)	-4% (inactive)
Cc1nc(N)sc1C(=O)N/N=C/c1ccco1	105% (inactive)	107% (inactive)	109% (inactive)	114% (inactive)	115% (inactive)	62.5	145% (inactive)	-3.77% (inactive)	89.3% (inactive)	-1% (inactive)	-0.95% (inactive)	6.36% (inactive)	-5.39% (inactive)	105% (inactive)	0.08 (inactive)	-15% (inactive)	-4.57% (inactive)
CCOc1ccc2nc(NC(=O)NC3CCCCC3)sc2c1	104% (inactive)	105% (inactive)	98.6% (inactive)	107% (inactive)	107% (inactive)	64.2	215% (inactive)	-1.09% (inactive)	89.5% (inactive)	4% (inactive)	3.3% (inactive)	42.2% (inactive)	-7.78% (inactive)	93.8% (inactive)	0.8 (active)	-4% (inactive)	-3.11% (inactive)
CC12CN3CC(C)(CN(C1)C3c1ccc(Cl)cc1Cl)C2=O (stereo not drawn)	103% (inactive)	98.3% (inactive)	112% (inactive)	94.7% (inactive)	104% (inactive)	67.5	387% (inactive)	5.77% (inactive)	98.9% (inactive)	4% (inactive)	-10.5% (inactive)	-0.61% (inactive)	-0.6% (inactive)	95.1% (inactive)	-0.01 (inactive)	-3% (inactive)	-8.55% (inactive)
COc1ccc(C(=O)c2oc3ccc(Br)cc3c2NC(C)=O)cc1	90.9% (inactive)	122% (inactive)	112% (inactive)	82% (inactive)	97.5% (inactive)	61.7	140% (inactive)	4.52% (inactive)	104% (inactive)	1% (inactive)	-11.6% (inactive)	3.03% (inactive)	3.34% (inactive)	96.9% (inactive)	-0.02 (inactive)	8% (inactive)	-0.82% (inactive)
COc1cc(CNCCc2ccccc2F)ccc1OCC(=O)N1CCCCC1	98.6% (inactive)	104% (inactive)	96.7% (inactive)	114% (inactive)	100% (inactive)	57.8	196% (inactive)	-1.79% (inactive)	103% (inactive)	-1% (inactive)	-8.73% (inactive)	22.6% (inactive)	-3.26% (inactive)	98.2% (inactive)	-0.35 (inactive)	2% (inactive)	29.6% (inactive)
COCCN(CCOC)Cc1c(C)[nH]c2c(C)c(C)ccc2c1=O	103% (inactive)	108% (inactive)	97.6% (inactive)	93.7% (inactive)	102% (inactive)	63.2	132% (inactive)	-2.43% (inactive)	99.3% (inactive)	0% (inactive)	4.86% (inactive)	-8.42% (inactive)	5.64% (inactive)	105% (inactive)	-0.29 (inactive)	-9% (inactive)	-10.4% (inactive)
COc1ccc(C2=NOC(COc3ccc4c(C)cc(=O)oc4c3)C2)c(OC)c1 (stereo not drawn)	99% (inactive)	94.6% (inactive)	96% (inactive)	116% (inactive)	91.3% (inactive)	62.4	171% (inactive)	-11.8% (inactive)	99.1% (inactive)	4% (inactive)	12.7% (inactive)	2.4% (inactive)	1.1% (inactive)	95.6% (inactive)	0.04 (inactive)	10% (inactive)	3.45% (inactive)
CSCC[C@H](NC(=O)Nc1ccc(C)cc1C)C(=O)O	99.3% (inactive)	103% (inactive)	99.6% (inactive)	95.7% (inactive)	96.5% (inactive)	56.7	178% (inactive)	3.67% (inactive)	101% (inactive)	6% (inactive)	3.91% (inactive)	6.83% (inactive)	-0.26% (inactive)	94.5% (inactive)	-0.17 (inactive)	7% (inactive)	-7.2% (inactive)
O=C(O)C1[C@H]2C(=O)N(C3CCCC3)C[C@]23C=C[C@H]1O3 (stereo partly drawn)	99.5% (inactive)	104% (inactive)	101% (inactive)	121% (inactive)	113% (inactive)	57.9	153% (inactive)	11.7% (inactive)	88% (inactive)	-2% (inactive)	-17.8% (inactive)	-2.45% (inactive)	-1.21% (inactive)	101% (inactive)	0.04 (inactive)	1% (inactive)	-6.96% (inactive)
CCOC(=O)N1c2ccccc2C=CC1OCC (stereo not drawn)	103% (inactive)	97.7% (inactive)	102% (inactive)	108% (inactive)	109% (inactive)	57	109% (inactive)	2.93% (inactive)	110% (inactive)	3% (inactive)	2.04% (inactive)	-6.59% (inactive)	-0.43% (inactive)	103% (inactive)	-0.29 (inactive)	-3% (inactive)	-13.3% (inactive)
CC(=O)NS(=O)(=O)c1ccc(N)cc1	98.6% (inactive)	101% (inactive)	97% (inactive)	101% (inactive)	104% (inactive)	62.3	335% (inactive)	0.59% (inactive)	101% (inactive)	2% (inactive)	-16.2% (inactive)	-0.64% (inactive)	0.06% (inactive)	103% (inactive)	0.04 (inactive)	5% (inactive)	-3.02% (inactive)
CCn1ccnc1CN(C)Cc1cn(-c2cccc(C)c2)nc1-c1cccc(F)c1	104% (inactive)	95.6% (inactive)	108% (inactive)	92.6% (inactive)	104% (inactive)	63.6	145% (inactive)	-7.79% (inactive)	102% (inactive)	4% (inactive)	-10.5% (inactive)	-10.8% (inactive)	3.23% (inactive)	105% (inactive)	0.11 (inactive)	21% (inactive)	-14.8% (inactive)
O=C(/C=C/c1c[nH]c2ccccc12)c1cccc2ccccc12	106% (inactive)	103% (inactive)	92.9% (inactive)	132% (inactive)	94.9% (inactive)	61.4	336% (inactive)	-72.8% (inactive)	94% (inactive)	2% (inactive)	63.6% (active)	-4.72% (inactive)	-1.5% (inactive)	100% (inactive)	0.19 (inactive)	6% (inactive)	-12% (inactive)
NS(=O)(=O)c1cc2c(cc1Cl)NC(C(Cl)Cl)NS2(=O)=O (stereo not drawn)	100% (inactive)	101% (inactive)	102% (inactive)	108% (inactive)	112% (inactive)	63	132% (inactive)	2.29% (inactive)	92.7% (inactive)	4% (inactive)	23.7% (inactive)	-6.64% (inactive)	2.72% (inactive)	104% (inactive)	0.21 (inactive)	4% (inactive)	-9.91% (inactive)
Cc1ccc(SCC(=O)Nc2nccs2)cc1	101% (inactive)	105% (inactive)	98.6% (inactive)	120% (inactive)	99.7% (inactive)	60.5	4850% (inactive)	6.4% (inactive)	110% (inactive)	4% (inactive)	-0.63% (inactive)	-4.67% (inactive)	-0.83% (inactive)	95.3% (inactive)	-0.24 (inactive)	4% (inactive)	-2.4% (inactive)
CC(C)Oc1cccc(C(=O)N2CCCC2)c1	102% (inactive)	106% (inactive)	94.2% (inactive)	99.9% (inactive)	100% (inactive)	64.7	221% (inactive)	-4.6% (inactive)	101% (inactive)	0% (inactive)	-9.83% (inactive)	-4.57% (inactive)	1.82% (inactive)	93.2% (inactive)	0.14 (inactive)	-4% (inactive)	9.04% (inactive)
